Common to all, as to test: NCI-60 one-dose screen, 48 h (100 = growth as untreated, 0 = no growth, -100 = all killed)
Holding throughout (conditions): 10 µM

Test [1] deals with NCI-H23 lung.
The subject of test [2] is NCI-H226 lung.
Test [3] relates to NCI-H322M lung.
Test [4] relates to NCI-H460 lung.
Test [5] relates to HOP-92 NSCLC.
For test [6], the system named is NCI-H522 lung.
In test [7] the test system is A549/ATCC NSCLC.
The subject of test [8] is 786-0 renal.
For test [9], the system named is COLO 205 colon.
The subject of test [10] is DU-145 prostate.
Test [11] relates to K-562 leukemia.
For test [12], the system named is MALME-3M melanoma.
In test [13] the test system is MDA-MB-231 breast.
Test [14] has as its system SF-268 CNS.
The subject of test [15] is SF-295 CNS.
Test [16] relates to SF-539 CNS.
The subject of test [17] is UACC-257 melanoma.
Test [18] has as its system M14 melanoma.
Test [19] deals with RXF 393 renal.

The structures appear in SMILES notation. Compounds without any hit were thinned out: in the full panel of roughly 83,000, 20% have a hit.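 96-well plates, one dose, 48 hours. Percent growth reported; active if below 10.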 Values without a mark were called inactive. Activity calls are given as the source filed them.

Turning to `OCc1[nH]nc2cc(Nc3ncc4ccc(Br)c(OC5CCC(O)CC5)c4n3)ccc12` (configuration not stated), the growth in [1] is -88.8% (active); in [2] it was -2.72% (active); in [3], -17.9% (active); in test [4] it was 2.31% (active); in test [5], 20.9%; in test [6], -31.2% (active). The growth in [7] was 4.04% (active); in test [8], -26% (active); in test [9], -76.9% (active); in [10], 11.6%; in test [11] it was 11.4%; in [12], -63.4% (active). The growth was -10.2% (active) in test [13]; 7.67% (active) in test [14]; -49.8% (active) in test [15]; -83.3% (active) in test [16]; -18.2% (active) in [17]; -58.9% (active) in test [18].
In the case of `CCOc1ccc2ncc(C#Cc3cncc(C(=O)Nc4ccc(CN5CCN(C)CC5)c(C(F)(F)F)c4)c3)n2n1`, the growth in [1] was -70% (active); in test [2], -59.1% (active); in [3], -76% (active); in [4] it was -52.9% (active); in test [5], -46.6% (active); in test [6], -41.3% (active). Besides, the growth in test [7] was -33.9% (active); in test [8], -43.8% (active); in [9], -45.8% (active); in test [10], -96.7% (active); in test [11], 4.86% (active); in test [12], -81.9% (active). Further, the growth was -88.9% (active) in test [13]; -49.4% (active) in test [14]; -88.5% (active) in test [15]; -97.9% (active) in test [16]; -62.2% (active) in [17]; -73% (active) in test [18].
In the case of `COc1ccc(C(=O)Nc2ccc(-c3ccc4c(c3)NC(=O)/C4=C\c3ccc[nH]3)cc2)cc1`, the growth in [1] was 41.5%; in test [2], -4.15% (active); in [3], 86.6%; in test [4], 14.9%; in [5], 97.5%; in test [7], 74.4%. For the same compound, the growth is 20.4% in test [8]; 48.1% in test [9]; -25.7% (active) in test [10]; 67.5% in [11]; 50.9% in test [12]; 25.6% in test [13]. Further, the growth in test [19] is 8.7% (active); in [14], 0.17% (active); in test [15] it was -76.1% (active); in test [16] it was 76.8%; in test [17] it was 77.5%; in [18] it was 28.1%.
For the compound `O=C(Nc1ccc(F)c(Cl)c1)c1cc(-c2ccc(F)cc2F)ccc1O`, the growth was -46.9% (active) in [1]; -23.4% (active) in [2]; 2.57% (active) in test [3]; 0.118% (active) in test [4]; -15% (active) in [6]; 9.32% (active) in test [7]. For the same compound, the growth in [8] was 9.93% (active); in test [9], 4.58% (active); in test [10] it was 13.3%; in test [11], 6.16% (active); in [12] it was -28.6% (active); in test [13], -24.5% (active). Besides, the growth in [19] is -16.6% (active); in test [14] it was 4.5% (active); in [15] it was -82.1% (active); in test [16], -7.23% (active); in [17], -13.5% (active); in [18], 20%.

(Values after PubChem BioAssay (NCI).)
